# System: VDR:RXRa (NR concentration 270 nM, RXRa partner concentration 90 nM)
# Assay: PBM binding z-score (relative to random genomic background probes); higher = stronger binding; sequences stand for … in GC…GCGATTGACAGCGTAGAATGAAGG
# Summary of the method: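 Regression normalization was applied to scanned fluorescence from custom Agilent 4×180K protein-binding microarrays. Before scanning, arrays were incubated 1 h with ligand-free nuclear receptor dimers, and binding was detected with antibodies against each partner (one per run). Binding z-scores use the random background probes as reference.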
row,Sequence,PBM binding z-score
1,CGTTCAAGGTCAAGGTCAGTGAAAGAGACTCGAA,5
2,ACTAGTTGGTCAGCCGAGGTCACACACAATTCGG,4.66
3,AGTCAAAGTTCACTAGATAACGTAAGATTCAGCT,3.5
4,ACTCGGAGAACAAAGGTCAGAGCTACGCCAGTGA,2.77
5,CCTAGGTGGTCAGGAGGTCACACACCGGATATGA,3.76
6,CCTTAAGGGTCACTGACAGGTTATAGCATTTGGA,5
7,TCGAGTAGGTTACCAATGGGGCATTCCGCTTTCT,0.11
8,TCTTGTAGATCAACGGTTAAGAAAGCCGAAGCCT,0.234
9,CCGACTGGGGCAGAAAGGTTACCATACCATCCGG,0.836
10,GCTAGCAGGCCATTTGGGTTACTCAATGACGGGC,-0.436
11,AGTCAAAGTTCATCTAGGGAACGTAAGATATGCT,4.73
12,CAAACTAGGTCACCGGATGGTCAAAGTCCGCATG,2.78
13,CCTCGGAGGCCAGAAGGTCAGAGCTGTCCGCTTT,0.72
14,CTCGAAAGGTCGGTTGAGGTGAGTGTACGGATAA,2.42
15,TAGCCTAGGTCATGGTCCAGTATACCACGCGAAC,2.14
16,CCTGCTAGGTCAATGGTCAGCTACAGCAGCTCGC,0.991
17,TCGAGTACGTTAGGGGCATTCAGAATGGCGTCGA,2.6
18,TAGCCTAGGACATTGGGCCAGTATAGTACGCATC,-0.544
19,CCTTACGGGTCACAAGGTTATAGCACGACGAGCG,4.37
20,GTAACGAGGGCAAGTTGATAGCAGAGTTTGATGG,1.09

row,Sequence,PBM binding z-score
1,ACGTACGGGTCAACGAGGTTATAGCACGCGTATA,7.49
2,TCAAACAGGTGAAGGTAACTCAGGTACGCAGTCG,1.13
3,CGAACTAGGTCAGAACTGGACAGTGAAGGATGAT,0.181
4,CCTACTGGTCCAAAGGTCATTGATTCCAATGCTC,4.83
5,CCGACTGGGGCAGAAAGGTTACCACACCATCCGG,1.15
6,CCTGCTAGGTCAATAGTCAGCTAAAGCAGCTCGC,0.487
7,GCTAGCTGGCCATTTGGGTCACTCAATGACGGGC,-0.155
8,TTACCAAGGGGAAGGTCGTTGATCCCTCTGTAGA,0.561
9,ACTATTAGTTGACTTAGGGCAACCCATACGACGC,0.512
10,CAAACTAGGTCGCGAAAGGTCAAAGTCGAATGAC,5.94
11,CCTAGCAGGCCAGTGTCACTCAAGCATTTCGCTT,-0.398
12,ACTTACGGGTCAACGAGGTTATAGGACGCGTATA,7.69
13,TCATATAGGTAAACAGGTGGAAGTCCGTAAGTTA,0.7
14,ATCGAAAGGTCGCGAGGTGAGTATACAGAAAGGC,3.53
15,CCCCGGAGGACAACAGGAGGTCAGAGCTGCCAGA,1.91
16,ACTTACGGGTCAACGAGGTTATAGTACGCGTATA,7.78
17,TCGAGTAGGTTACCATTGGGGCATTCAGCTTTCT,0.0183
18,CCTTGTTGGTCAAGGTCACACACGCTATAGGTAC,3.83
19,CCTACTGGGCCACGAAAGGTCATTTATTCAGTGA,4.27
20,TCTTGTAGATCAAGAGAGGTTAAGAAAGTGCGCT,1.77

# From the supplement of paper PMC6555819
